Of roughly 7,900 targets only a part is listed; those with a hit were picked by preference. About 0.6% of all pairs of compound and target were hits. Values without a mark were called inactive.
Assays:
Experiment in all cases: log2 fold change, soluble protein after heating vs DMSO (PISA); higher = thermal stabilisation; K562 cells, 10 uM, 30 min; active = over 0.2 and 3.5 SD of the protein, either way, in both replicates (recomputed)
erlotinib = compound: C#Cc1cccc(Nc2ncnc3cc(OCCOC)c(OCCOC)cc23)c1 [erlotinib]
Summary of the method: (§1)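 K562 cells at 2×10^6 cells/mL were exposed to 10 μM compound for 30 min, then aliquots were heated for 3 min across 48°C-58°C, pooled, and extracted in PBS containing 0.5% NP-40 at 4°C. The supernatant after 21,000xg for 90 min was taken as soluble protein and measured by TMTpro 16plex LC-MS/MS with channel sums equalised. Thermal stability is reported relative to control samples, with values from duplicates. Fold changes are given on a log2 scale.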

[1] = compound: C/C(=N\NC(=O)C1=CC(=CC=C1)S(=O)(=O)N2CCOCC2)/C3=C(C=CC(=C3)Cl)O
Summary of the method: as §1

[2] = compound: C1=CC(=C(C=C1Cl)C2=NC3=NC=CN=C3C(=N2)NC4=CC=NC=C4)F
Summary of the method: as §1

[3] = compound: C1=CC(=CC=C1C2=NC3=C(N2)C=C(C=C3)C(=O)N)OC4=CC=C(C=C4)Cl
Summary of the method: as §1

[4] = compound: C1=CC2=C(C=CC(=C2)/C=C\3/C(=O)NC(=NCC4=CC=CS4)S3)N=C1
Summary of the method: as §1

[5] = compound: C1=CC2=NC=CN=C2C=C1/C=C/3\C(=O)NC(=O)S3
Summary of the method: as §1

[6] = compound: C1=CC=C(C=C1)C2=NC(=C(N2)C3=CC=NC=C3)C4=CC(=C(C=C4)Cl)O
Summary of the method: as §1

[7] = compound: C1=CC=C2C(=C1)C3=NNC4=CC=CC(=C43)C2=O
Summary of the method: as §1

[8] = compound: C1CCN(C1)C(=O)NC2=CC=CC(=C2)NC3=NC=C(C(=N3)NCCC4=CN=CN4)Br
Summary of the method: as §1

[9] = compound: C1CN(CCC1(CC2=CC=C(C=C2)Cl)N)C3=NC=NC4=C3C=CN4
Summary of the method: as §1

Sequence of UniProt P48426 (P48426 whole entry, looked up): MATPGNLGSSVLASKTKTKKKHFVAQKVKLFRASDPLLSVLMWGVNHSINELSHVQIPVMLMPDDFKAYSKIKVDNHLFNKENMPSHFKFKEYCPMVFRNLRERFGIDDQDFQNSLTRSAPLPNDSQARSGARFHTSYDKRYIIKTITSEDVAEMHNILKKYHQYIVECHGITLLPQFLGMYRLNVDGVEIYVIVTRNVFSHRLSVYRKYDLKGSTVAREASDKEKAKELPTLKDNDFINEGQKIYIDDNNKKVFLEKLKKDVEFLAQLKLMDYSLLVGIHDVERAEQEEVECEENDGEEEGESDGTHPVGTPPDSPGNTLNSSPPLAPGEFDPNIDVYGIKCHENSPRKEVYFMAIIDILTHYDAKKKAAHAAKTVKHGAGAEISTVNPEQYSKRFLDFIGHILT
Sequence of UniProt O60678 (O60678 whole entry, looked up): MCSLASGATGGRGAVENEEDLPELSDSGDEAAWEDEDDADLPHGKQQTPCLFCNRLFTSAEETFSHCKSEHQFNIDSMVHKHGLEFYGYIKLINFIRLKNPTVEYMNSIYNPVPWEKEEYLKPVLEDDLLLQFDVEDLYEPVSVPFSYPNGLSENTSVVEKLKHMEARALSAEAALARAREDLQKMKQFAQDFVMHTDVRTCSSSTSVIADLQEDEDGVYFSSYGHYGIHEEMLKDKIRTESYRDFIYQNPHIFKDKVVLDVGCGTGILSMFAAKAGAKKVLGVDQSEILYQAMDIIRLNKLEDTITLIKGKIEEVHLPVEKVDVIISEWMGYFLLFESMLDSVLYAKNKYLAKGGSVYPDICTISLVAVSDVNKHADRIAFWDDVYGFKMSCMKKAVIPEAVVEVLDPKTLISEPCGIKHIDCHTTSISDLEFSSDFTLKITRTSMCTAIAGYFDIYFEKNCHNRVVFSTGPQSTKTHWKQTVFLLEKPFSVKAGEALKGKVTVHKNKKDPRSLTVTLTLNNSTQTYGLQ
Sequence of UniProt Q32M88 (Q32M88 whole entry, looked up): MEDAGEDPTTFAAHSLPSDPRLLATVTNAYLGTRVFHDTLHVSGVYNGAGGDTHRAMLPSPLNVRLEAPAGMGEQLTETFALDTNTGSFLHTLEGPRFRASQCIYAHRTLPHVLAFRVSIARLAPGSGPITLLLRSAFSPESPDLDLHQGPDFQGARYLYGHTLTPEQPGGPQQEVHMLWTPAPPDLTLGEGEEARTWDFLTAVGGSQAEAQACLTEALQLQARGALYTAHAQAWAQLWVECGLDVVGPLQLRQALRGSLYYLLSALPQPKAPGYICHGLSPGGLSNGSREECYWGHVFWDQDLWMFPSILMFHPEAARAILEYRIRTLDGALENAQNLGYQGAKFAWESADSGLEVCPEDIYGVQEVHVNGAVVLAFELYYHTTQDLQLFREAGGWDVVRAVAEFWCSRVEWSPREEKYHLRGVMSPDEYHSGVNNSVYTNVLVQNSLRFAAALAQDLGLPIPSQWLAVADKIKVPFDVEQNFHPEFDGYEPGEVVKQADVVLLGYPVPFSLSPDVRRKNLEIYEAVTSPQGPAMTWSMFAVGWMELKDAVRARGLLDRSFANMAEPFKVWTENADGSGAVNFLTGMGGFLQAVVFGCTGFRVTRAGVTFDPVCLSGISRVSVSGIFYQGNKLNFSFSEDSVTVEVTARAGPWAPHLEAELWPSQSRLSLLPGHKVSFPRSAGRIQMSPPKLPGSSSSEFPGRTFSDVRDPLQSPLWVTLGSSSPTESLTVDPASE
Sequence of UniProt O00625 (O00625 whole entry, looked up): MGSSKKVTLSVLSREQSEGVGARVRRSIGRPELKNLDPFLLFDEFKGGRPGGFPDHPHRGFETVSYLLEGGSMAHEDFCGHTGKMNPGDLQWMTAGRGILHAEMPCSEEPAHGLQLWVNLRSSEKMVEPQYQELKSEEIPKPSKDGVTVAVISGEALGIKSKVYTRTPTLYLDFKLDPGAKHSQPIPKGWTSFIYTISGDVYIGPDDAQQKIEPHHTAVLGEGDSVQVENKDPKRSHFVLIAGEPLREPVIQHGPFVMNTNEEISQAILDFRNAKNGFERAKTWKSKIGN
Sequence of UniProt Q8IWE5 (Q8IWE5 whole entry, looked up): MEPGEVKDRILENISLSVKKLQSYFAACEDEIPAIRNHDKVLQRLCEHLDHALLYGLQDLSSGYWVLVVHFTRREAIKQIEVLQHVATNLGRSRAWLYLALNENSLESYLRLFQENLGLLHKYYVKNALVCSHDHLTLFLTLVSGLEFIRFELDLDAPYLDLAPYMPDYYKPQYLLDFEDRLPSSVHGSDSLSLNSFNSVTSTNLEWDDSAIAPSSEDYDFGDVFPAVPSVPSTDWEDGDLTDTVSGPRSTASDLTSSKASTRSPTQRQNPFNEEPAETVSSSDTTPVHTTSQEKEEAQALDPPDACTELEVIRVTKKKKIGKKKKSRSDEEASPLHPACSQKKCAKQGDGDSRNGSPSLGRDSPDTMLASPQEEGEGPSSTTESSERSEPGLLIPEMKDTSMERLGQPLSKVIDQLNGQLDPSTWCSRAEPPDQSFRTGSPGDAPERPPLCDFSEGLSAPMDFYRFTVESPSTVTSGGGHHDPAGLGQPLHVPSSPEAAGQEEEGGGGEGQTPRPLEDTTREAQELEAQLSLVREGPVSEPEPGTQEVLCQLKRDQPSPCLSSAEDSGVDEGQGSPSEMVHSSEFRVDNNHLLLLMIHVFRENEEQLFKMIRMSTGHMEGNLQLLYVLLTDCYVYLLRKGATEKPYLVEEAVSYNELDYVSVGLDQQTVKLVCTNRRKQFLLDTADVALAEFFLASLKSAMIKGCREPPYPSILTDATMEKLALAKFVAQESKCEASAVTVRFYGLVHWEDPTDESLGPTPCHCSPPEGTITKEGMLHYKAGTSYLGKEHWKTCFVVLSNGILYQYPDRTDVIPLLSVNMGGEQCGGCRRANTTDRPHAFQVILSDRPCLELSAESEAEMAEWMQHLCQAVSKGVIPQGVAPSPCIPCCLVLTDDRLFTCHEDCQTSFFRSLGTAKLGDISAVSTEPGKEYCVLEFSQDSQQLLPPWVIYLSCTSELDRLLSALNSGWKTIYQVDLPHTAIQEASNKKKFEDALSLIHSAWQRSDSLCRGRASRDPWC
Sequence of UniProt O75439 (O75439 whole entry, looked up): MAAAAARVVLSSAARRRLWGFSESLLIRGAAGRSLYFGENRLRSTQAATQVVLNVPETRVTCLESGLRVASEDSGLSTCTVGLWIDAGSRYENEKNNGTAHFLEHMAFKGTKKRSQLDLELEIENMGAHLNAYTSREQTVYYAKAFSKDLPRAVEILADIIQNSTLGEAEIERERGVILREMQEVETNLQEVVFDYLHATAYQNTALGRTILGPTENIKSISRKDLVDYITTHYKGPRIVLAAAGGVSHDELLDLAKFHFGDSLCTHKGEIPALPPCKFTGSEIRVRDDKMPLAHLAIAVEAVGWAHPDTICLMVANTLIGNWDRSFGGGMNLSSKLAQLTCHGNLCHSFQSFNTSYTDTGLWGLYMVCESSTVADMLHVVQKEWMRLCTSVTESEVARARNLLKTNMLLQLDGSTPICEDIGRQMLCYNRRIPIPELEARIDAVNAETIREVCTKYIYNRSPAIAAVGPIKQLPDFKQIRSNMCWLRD
Sequence of UniProt Q8WUK0 (Q8WUK0 whole entry, looked up): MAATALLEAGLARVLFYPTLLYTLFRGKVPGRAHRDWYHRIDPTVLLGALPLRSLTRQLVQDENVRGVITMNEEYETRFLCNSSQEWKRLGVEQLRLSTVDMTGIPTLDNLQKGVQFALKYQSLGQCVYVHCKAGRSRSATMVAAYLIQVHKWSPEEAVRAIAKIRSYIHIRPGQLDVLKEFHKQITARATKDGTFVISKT
Sequence of UniProt Q16513 (Q16513 whole entry, looked up): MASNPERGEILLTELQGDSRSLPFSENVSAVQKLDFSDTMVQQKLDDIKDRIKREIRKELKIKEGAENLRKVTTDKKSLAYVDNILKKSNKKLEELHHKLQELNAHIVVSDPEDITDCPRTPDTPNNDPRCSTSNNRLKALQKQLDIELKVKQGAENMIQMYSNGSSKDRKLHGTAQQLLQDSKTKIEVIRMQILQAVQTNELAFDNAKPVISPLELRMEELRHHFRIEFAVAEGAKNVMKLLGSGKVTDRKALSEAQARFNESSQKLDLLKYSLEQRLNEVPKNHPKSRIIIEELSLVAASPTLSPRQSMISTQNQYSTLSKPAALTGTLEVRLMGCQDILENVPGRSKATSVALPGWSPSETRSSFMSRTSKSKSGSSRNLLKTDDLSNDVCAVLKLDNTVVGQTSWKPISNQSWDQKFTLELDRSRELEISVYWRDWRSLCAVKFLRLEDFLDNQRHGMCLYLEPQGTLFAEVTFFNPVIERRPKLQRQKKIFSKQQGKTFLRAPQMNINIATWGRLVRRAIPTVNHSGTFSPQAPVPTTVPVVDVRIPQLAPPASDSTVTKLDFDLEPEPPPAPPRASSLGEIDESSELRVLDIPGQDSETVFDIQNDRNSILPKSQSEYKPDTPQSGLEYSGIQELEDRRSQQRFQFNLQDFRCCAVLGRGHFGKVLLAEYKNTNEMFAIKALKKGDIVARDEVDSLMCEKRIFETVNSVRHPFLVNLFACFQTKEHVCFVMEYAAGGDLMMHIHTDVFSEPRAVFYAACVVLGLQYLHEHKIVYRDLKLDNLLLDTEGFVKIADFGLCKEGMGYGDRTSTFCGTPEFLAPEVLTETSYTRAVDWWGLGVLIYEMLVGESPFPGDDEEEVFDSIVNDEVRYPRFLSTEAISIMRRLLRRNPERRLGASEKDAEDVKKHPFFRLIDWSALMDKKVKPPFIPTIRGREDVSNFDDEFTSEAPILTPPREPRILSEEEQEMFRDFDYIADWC
Sequence of UniProt P51665 (P51665 whole entry, looked up): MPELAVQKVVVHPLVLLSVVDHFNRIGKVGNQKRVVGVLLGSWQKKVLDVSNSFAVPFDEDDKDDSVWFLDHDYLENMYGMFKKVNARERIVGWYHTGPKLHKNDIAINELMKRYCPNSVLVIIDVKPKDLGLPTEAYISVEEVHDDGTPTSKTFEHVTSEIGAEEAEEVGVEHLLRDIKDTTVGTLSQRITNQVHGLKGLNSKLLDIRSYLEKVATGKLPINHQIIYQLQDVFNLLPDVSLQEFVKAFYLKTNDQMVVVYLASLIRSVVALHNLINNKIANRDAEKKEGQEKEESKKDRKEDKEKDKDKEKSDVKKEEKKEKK

| Target | log2 fold change (erlotinib) | log2 fold change [1] | log2 fold change [2] | log2 fold change [3] | log2 fold change [4] | log2 fold change [5] | log2 fold change [6] | log2 fold change [7] | log2 fold change [8] | log2 fold change [9] |
| --- | --- | --- | --- | --- | --- | --- | --- | --- | --- | --- |
| PSMA3 (UniProt P25788) | -0.052 | -0.075 | 0.016 | 0.028 | -0.073 | -0.025 | -0.023 | 0.002 | -0.008 | 0.044 |
| PRUNE1 (UniProt Q86TP1) | 0.002 | 0.063 | 0.062 | 0.03 | -0.034 | -0.016 | 0.051 | 0.045 | -0.079 | -0.005 |
| PMPCB (UniProt O75439) | -0.022 | 0 | 0.031 | 0.024 | 0.019 | 0.007 | 0.023 | 0.078 | -0.014 | 0.046 |
| PIGT (UniProt Q969N2) | -0.045 | 0.037 | 0.002 | 0.034 | 0.009 | -0.001 | 0.011 | 0.018 | -0.006 | -0.003 |
| PCNT (UniProt O95613) | 0.284 | -0.138 | -0.095 | -0.099 | 0.15 | -0.023 | -0.079 | -0.097 | 0.065 | -0.021 |
| PSMD7 (UniProt P51665) | -0.074 | -0.1 | -0.045 | -0.023 | -0.015 | -0.072 | 0.02 | -0.009 | 0.044 | -0.01 |
| PKM (UniProt P14618) | 0.008 | -0.005 | 0.052 | 0.003 | 0.002 | -0.003 | -0.016 | -0.011 | -0.006 | 0.029 |
| PRKAB2 (UniProt O43741) | -0.054 | 0.29 | 0.103 | 0.032 | -0.022 | -0.115 | 0.203 | 0.144 | -0.218 | 0.064 |
| PARG (UniProt Q86W56) | 0.063 | 0.067 | 0.034 | -0.015 | 0.063 | 0.059 | 0.043 | 0.063 | -0.079 | -0.071 |
| PRCP (UniProt P42785) | -0.028 | 0.013 | 0.049 | -0.025 | -0.052 | 0.014 | -0.019 | -0.001 | 0.038 | 0.052 |
| PSMC2 (UniProt P35998) | -0.05 | -0.054 | -0.057 | 0.008 | -0.001 | -0.03 | 0.019 | 0.02 | -0.007 | -0.031 |
| PCYT1B (UniProt Q9Y5K3) | 0.05 | 0.068 | -0.043 | 0.023 | 0.078 | 0.079 | -0.066 | 0.004 | 0.01 | -0.003 |
| PNPLA2 (UniProt Q96AD5) | 0.017 | 0.052 | 0.007 | -0.021 | 0.045 | 0.063 | -0.015 | -0.027 | 0.101 | -0.034 |
| PRMT3 (UniProt O60678) | -0.056 | 0.147 | 0.03 | 0.027 | 0.066 | 0.011 | 0.028 | -0.003 | -0.01 | -0.089 |
| POLR3K (UniProt Q9Y2Y1) | -0.082 | 0.005 | -0.005 | 0.007 | -0.057 | -0.038 | -0.235 (active) | -0.056 | -0.006 | 0.031 |
| PRMT8 (UniProt Q9NR22) | -0.008 | 0.03 | 0.159 | -0.067 | 0.099 | -0.005 | 0.122 | 0.042 | 0.012 | 0.028 |
| PTPMT1 (UniProt Q8WUK0) | -0.009 | -0.017 | 0.202 | 0.053 | 0.009 | 0.015 | 0.03 | 0.013 | -0.001 | -0.045 |
| PSMC1 (UniProt P62191) | -0.093 | -0.063 | -0.034 | 0.037 | -0.027 | -0.028 | -0.017 | 0.029 | 0.012 | -0.004 |
| PIR (UniProt O00625) | -0.027 | -0.058 | 0.025 | 0.464 (active) | 0.111 | 0.031 | -0.027 | 0.225 (active) | -0.053 | -0.002 |
| PRPF38A (UniProt Q8NAV1) | -0.032 | 0.035 | -0.01 | 0.049 | 0 | -0.046 | 0 | -0.08 | 0.008 | 0.018 |
| PKN2 (UniProt Q16513) | 0.067 | 0.073 | -0.019 | -0.075 | 0.076 | -0.075 | 0.07 | -0.031 | -0.033 | -0.209 |
| PECAM1 (UniProt P16284) | -0.039 | 0.072 | -0.055 | 0.057 | 0.054 | -0.024 | -0.05 | -0.133 | 0.057 | 0.021 |
| PPP1R12A (UniProt O14974) | 0.004 | 0.044 | 0.023 | 0.023 | -0.188 | 0 | 0.035 | -0.067 | -0.074 | -0.485 (active) |
| PSMD3 (UniProt O43242) | -0.074 | -0.05 | -0.072 | 0.002 | -0.022 | -0.028 | 0.008 | 0.033 | -0.012 | -0.066 |
| PCBP2 isoform 3 (UniProt Q15366) | -0.01 | 0.087 | 0.038 | -0.039 | 0.019 | 0.025 | 0.063 | 0.017 | -0.039 | 0.01 |
| PGGHG (UniProt Q32M88) | 0.059 | 0.114 | 0.024 | 0.002 | -0.44 (active) | 0.048 | -0.049 | -0.248 | -0.225 | 0.119 |
| PLEKHM2 (UniProt Q8IWE5) | 0.228 | 0.07 | 0.034 | -0.03 | 0.075 | 0.069 | 0.082 | -0.065 | -0.005 | -0.066 |
| PCK2 (UniProt Q16822) | 0.025 | -0.224 (active) | 0.108 | -0.009 | 0.038 | -0.016 | -0.023 | 0.072 | -0.018 | -0.001 |
| PSMD8 (UniProt P48556) | -0.045 | -0.096 | -0.046 | 0.023 | -0.027 | -0.031 | 0.036 | 0.039 | 0.055 | -0.031 |
| PIP4K2A (UniProt P48426) | 0.172 | 0.028 | 0.075 | -0.058 | -0.065 | 0.287 | 0.108 | 0.076 | 0.162 | -0.013 |
